For 40 molecules, growth results are on record in PubChem BioAssay (NCI).

About 83,000 compounds went through this panel and 20% of them were active in at least one assay; those are over-represented in the sample as a whole.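 Single-dose data. Exposure time 48 hours. Values below 10 considered active.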 Activity calls are given as the source filed them.

The assay deals with PC-3 prostate. Nature of the assay: NCI-60 one-dose screen, 48 h (100 = growth as untreated, 0 = no growth, -100 = all killed). The note with it: 10 µM unless noted. Here is the method:
Growth inhibition of the PC-3 human tumor cell line is measured as a screen for anti-cancer activity. Cells are grown in 96 well plates and exposed to the test compound for 48 hours. Compounds are tested at a single concentration, which is 10^-5 M for most compounds. The reported endpoint is percent growth (GI% or GIPRCNT), where numbers from 0 - 100% represent growth inhibition, and numbers from -100% - 0 represent cell death. For example, a value of 40 represents 60% growth inhibition. A value of 0 means no net growth occurred over the course of the experiment. A value of -40 indicates 40% of cells at the beginning of the experiment died by the end of the experiment. A value of -100 means all cells are dead at the end of the experiment.
NCI-60 Human Tumor Cell Lines Screen was performed using the standard one-dose NCI protocol, which is described in more detail at https://dtp.cancer.gov/discovery_development/nci-60/default.htm.
Compounds with GIPRCNT values below 10 were considered active. Activity score was based on GIPRCNT using the following formula: […]
Score is 0 for GIPRCNT values of 100 or above, 50 for GIPRCNT values of 0, and 100 for GIPRCNT values of -100.
For `COc1ccc(-c2nc(SCC(C)C)nc(N/N=C\c3cccc([N+](=O)[O-])c3)c2C#N)cc1`, the growth was 55.2% (inactive).

Turning to `CS(=O)(=O)c1ccc(-c2nn(-c3ccccc3)cc2/C=C/C(=O)c2ccc(Br)cc2)cc1`, the growth was 89.1% (inactive).

On to `O=c1[nH]c2cc(Cl)ccc2n1C1CCN(c2ccc3nnc(Cl)n3n2)CC1`, for which the growth was 82% (inactive).

On to `COC[C@@]1(C)CC[C@]2(C)CC[C@]3(C)C(=CC[C@@H]4[C@@]5(C)CCCNC(C)(C)[C@@H]5CC[C@]43C)C2C1` (stereo not given in full), for which the growth is 46.4% (inactive).

With `CC1=CC(=O)CC(C)(C)[C@@]1(O)/C=C/C(C)=C\C(=O)O`, the growth was -7.5% (active).

Regarding `COc1ccc([C@H]2c3[nH]c4ccccc4c3C[C@@H]3C(=O)N(C4CCN(Cc5ccccc5)CC4)CC(=O)N23)c(OC)c1`, the growth is 48.1% (inactive).

For the molecule `Cc1nn(-c2ccccc2)cc1/C=N/Nc1nc(Nc2ccccc2)nc(Nc2ccc(S(N)(=O)=O)cc2)n1`, the growth is 1.45% (active).

For `COc1cc(O)c2c(c1)[C@H]1O[C@@H]1C[C@H](O)[C@H](O)C(=O)/C=C\C[C@H](C)OC2=O`, the growth is 66.8% (inactive).

Take `CCOP(=O)(OCC)OC[C@]12CCC(C)(C)C[C@H]1C1=CC[C@@H]3[C@@]4(C)C/C(=C\c5cccnc5)[C@H](OP(=O)(OCC)OCC)C(C)(C)[C@@H]4CC[C@@]3(C)[C@]1(C)CC2`: the growth was 15.6% (inactive).

As to `CCC(CC)n1c(=O)c(SC2=NC3C(NN2)N(CC)C(=O)N3CC)c(C(=O)O)c2ccccc21` (stereo not given), the growth was 23.9% (inactive).

For `O=C(CN1C(=O)CSC1=O)Nc1ccc(C(=O)/C=C/c2cc3ccccc3nc2Cl)cc1`, the growth was 70.5% (inactive).

For `COc1cc(CNC(=O)Cc2ccccc2[N+](=O)[O-])ccc1OCC(=O)NO`, the growth was 95.9% (inactive).

On to `COc1ccc(N2C(=O)c3cc(OC)c(OC)cc3NC2SCc2ccccc2)cc1` (stereo not given), for which the growth was 102% (inactive).

For the molecule `C=C(C)[C@@H]1CC[C@]2(C)[C@H](CC=C3[C@@H]4CC(C)(C)CC[C@]4(C(=O)NCC#CCN4CCN(C)CC4)CC[C@]32C)[C@@]1(C)CCC#N`, the growth is 37.3% (inactive).

For `CC(C)=CCc1c(O)c(CC=C(C)C)c2c(c1O)C(=O)C1=C[C@@H]3C[C@H]4C(C)(C)O[C@@](C/C=C(\C)C(=O)O)(C3=O)[C@@]14O2`, the growth is 11.3% (inactive).

In the case of `Oc1ccccc1/C=N/Nc1nc(N/N=C/c2ccccc2O)nc(N2CCOCC2)n1`, the growth is 24.1% (inactive).

As to `CN(C)c1ccc(/C=N/Nc2nc(N/N=C/c3ccc(N(C)C)cc3)nc(N3CCOCC3)n2)cc1`, the growth is 87.7% (inactive).

Regarding `COc1ccc(OC)c([C@H]2c3[nH]c4ccccc4c3C[C@H]3C(=O)N(CCCCCCC(=O)NO)CC(=O)N23)c1`, the growth is 77.9% (inactive).

`c1ccc(-c2c(-c3ccccc3)[n+](Cc3ccc4ccccc4c3)c(-c3ccccc3)n2Cc2ccc3ccccc3c2)cc1`: the growth was -87.3% (active).

Consider `N#Cc1c(NC(=O)c2ccc(F)c(Cl)c2)sc2c1CCC(=O)C2`, for which the growth is -19.8% (active).

Consider `CC(C)SC1=NC(=C(C(=N1)NC2=ClC=CC=C2)C#N)C3=CC=CC=C3`, for which the growth is 78.2% (inactive).

Turning to `O=C1[C@H]2Cc3c([nH]c4ccccc34)[C@@H](c3c(Cl)cccc3Cl)N2C(=O)CN1C1CCN(Cc2ccccc2)CC1`, the growth was 77.8% (inactive).

`C=CCn1c(SCC(=O)Nc2cccc(C(=O)/C=C/c3ccccc3Cl)c2)nc2ccccc2c1=O`: the growth is 82.8% (inactive).

Consider `COc1ccc(Cn2cc3c(c2-c2cc(OC)c(OC)c(OC)c2)CCCc2cnoc2-3)cc1`, for which the growth is 44.4% (inactive).

Consider `CCC(CC)N1C(=O)/C(=c2\sc3n(c2=O)C2C(NN=3)N(CC)C(=O)N2CC)c2ccccc21` (stereo not given), for which the growth was 33.7% (inactive).

With `COc1cc(-c2nc(SCc3ccc(C)cc3)[nH]c(=O)c2C#N)ccc1OCc1ccccc1`, the growth was 107% (inactive).

With `COc1ccc2c(c1)c(-c1nnc(N)nc1-c1cn(C)c3ccccc13)cn2C`, the growth was 88.8% (inactive).

Regarding `COc1ccc(C(=O)n2cc(C=O)c3ccccc32)cc1`, the growth is 90.5% (inactive).

As to `NC(=O)c1c(NC(=O)c2cccc(C(F)(F)F)c2F)sc2c1CCC(=O)C2`, the growth was 17.9% (inactive).

In the case of `COc1ccc(NC(=O)[C@H](C)NC(=O)OC(C)(C)C)cc1C(=O)Nc1cccc(-c2cc(=O)c3c(OC)c(OC)c(OC)cc3o2)c1`, the growth is -36.9% (active).

In the case of `O=C(Nc1ccccc1)Nc1nc2ccc([N+](=O)[O-])cc2s1`, the growth was 4% (active).

`Cc1cc(-c2ccc3nc(N)sc3c2)nc2ccc3[nH]ncc3c12`: the growth is 62.5% (inactive).

For `Cc1nc(-c2cc3ccccc3c(N3CCN(C)CC3)n2)cs1`, the growth was 86.8% (inactive).

For `Cc1ccc(-c2csc(N/N=C/c3nc4ccccc4n3C3CC3)n2)cc1`, the growth was 61.6% (inactive).

In the case of `ClC(Cl)c1nc(-c2cccs2)n2nc(-c3ccccc3)cc2n1`, the growth was -32.3% (active).

For the molecule `Nc1nc(-c2cccc([N+](=O)[O-])c2)c(N=Nc2cccc(Cl)c2)s1`, the growth is 37.6% (inactive).

As to `CCCCCCCCNC(=O)c1ccc(Cn2c(CCCC)nc3c(N)nc4ccccc4c32)cc1`, the growth is 41.5% (inactive).

In the case of `CN1C(=O)N(C)C2Nn3c(s/c(=C\c4ccccn4)c3=O)=NC21` (stereo not given), the growth was 99.1% (inactive).

As for `CCN1C/C(=N\S(=O)(=O)c2ccccc2)N(CC)C1=S`, the growth is 110% (inactive).

On to `COc1cc2c3c(n(CCCNC4CCC4)c(=O)c2cc1OC)-c1cc2c(cc1C3=O)OCO2`, for which the growth is -78.7% (active).
